Data reported in the supplement of paper PMC11628255, “Interference of metal ions on the bioluminescent signal of firefly, Renilla, and NanoLuc luciferases in high-throughput screening assays” (Frontiers in Chemistry, 2024).
± gives the standard deviation of the averaged measurements.

System: NanoLuc luciferase (NLuc)
Assay: residual bioluminescent signal relative to negative (DMSO) control; higher = less interference (more residual luciferase signal)
Experimental: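 Purified luciferase (FLuc 10 nM + 10 uM D-luciferin; NLuc 10 pM + 10 uM furimazine; RLuc 50 pM + 2 uM coelenterazine) in 384-well plates; metal salt pre-incubated with enzyme 10 min at RT, substrate added and luminescence read after 10 min. Signal normalised to plate DMSO negative control (% N_VALUE = x/mean neg *100); triplicate wells at 0.01, 1 and 5 mM salt.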

[1] = metal salt concentration 0.01 mM, HEPES conditions (100 mM HEPES, 0.1% BSA, pH 7.5)
[2] = metal salt concentration 0.01 mM, screening conditions (PBS, 0.1% BSA, pH 7.4)
[3] = metal salt concentration 1 mM, HEPES conditions (100 mM HEPES, 0.1% BSA, pH 7.5)
[4] = metal salt concentration 1 mM, screening conditions (PBS, 0.1% BSA, pH 7.4)
[5] = metal salt concentration 5 mM, HEPES conditions (100 mM HEPES, 0.1% BSA, pH 7.5)
[6] = metal salt concentration 5 mM, screening conditions (PBS, 0.1% BSA, pH 7.4)

| SMILES | residual bioluminescent signal [1] [%] | residual bioluminescent signal [2] [%] | residual bioluminescent signal [3] [%] | residual bioluminescent signal [4] [%] | residual bioluminescent signal [5] [%] | residual bioluminescent signal [6] [%] |
| --- | --- | --- | --- | --- | --- | --- |
| O=[N+]([O-])[O-].O=[N+]([O-])[O-].[Ca+2] [calcium nitrate] | 97.1 ± 2.3 | 96.46 ± 0.94 | 102 ± 5.5 | 97.6 ± 4.1 | 109 ± 3.1 | 92.6 ± 4.6 |
| O=[N+]([O-])[O-].O=[N+]([O-])[O-].[Cu+2] [copper(II) nitrate] | 95.5 ± 6.9 | 90.4 ± 2.7 | 0.235 ± 0.062 | 0.732 ± 0.11 | 0.689 ± 0.91 | 0.201 ± 0.12 |
| O=[N+]([O-])[O-].O=[N+]([O-])[O-].[Zn+2] [zinc nitrate] | 93.6 ± 0.95 | 93 ± 6.4 | 30.5 ± 4.9 | 32.8 ± 4.5 | 16.1 ± 1.8 | 9.03 ± 2.6 |
| [Cl][Sn][Cl] [tin(II) chloride] | 95.8 ± 2.9 | 97 ± 5.1 | 90.1 ± 5 | 84.2 ± 6.6 | 87.3 ± 5 | 0.413 ± 0.39 |
| O=[N+]([O-])[O-].O=[N+]([O-])[O-].[Pb+2] [lead(II) nitrate] | 94 ± 3.2 | 93.8 ± 2.2 | 26.7 ± 2.9 | 88.2 ± 4.3 | 7.56 ± 0.53 | 44.2 ± 9 |
| O=[N+]([O-])[O-].[Na+] [sodium nitrate] | 89.7 ± 1.5 | 96.7 ± 2.3 | 91.8 ± 4.2 | 93.2 ± 3.3 | 102 ± 2.5 | 94.1 ± 2.8 |
| O=[N+]([O-])[O-].O=[N+]([O-])[O-].O=[N+]([O-])[O-].[Ga+3] [gallium(III) nitrate] | 96.1 ± 2.9 | 99.5 ± 2.3 | 70.9 ± 6.9 | 83 ± 7.1 | 8.8 ± 1.5 | 0.649 ± 0.57 |
